Assay outcomes deposited in PubChem by SRMLSC.
A selection: hits, their analogues and other compounds. The true share with any hit is near 6.8%.
Spn PMK inh – S. pneumoniae PMK inhibitors, primary screen, biochemical, mevalonate pathway, pilot trial included. purified PMK, PK/LDH-coupled NADH absorbance 340 nm. phosphomevalonate kinase (Streptococcus pneumoniae D39). hit rate 0.49% among 65,000. inhibition, % at 10 µM;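 active = top-ranked compounds by inhibition in the single 10 µM screen, taking a fixed number of the strongest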;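 note: 0% = full reaction with DMSO carrier and 100% = background rate without enzyme reaction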
Autofluor 339 – intrinsic fluorescence of library compounds, ex339/em460 – biochemical, MLSMR library, data from DPM-DC assay, artefact control, profiling panel | compound autofluorescence, ex339/em460 nm, NADH buffer; active compounds read high; 1 = no-compound wells, NADH background | fluorescence fold increase at 10 µM | hit rate 5.5% among 65,000;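 active = at 10 µM, mean starting fluorescence two-fold or more over control wells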;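 note: signal is the first read of a kinetic run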
Spn MK inh – S. pneumoniae MK inhibitors, primary screen, biochemical, PK/LDH-coupled NADH absorbance. hit rate 0.48% among 65,000. inhibition, % at 10 µM. AID 555, 2006. purified MK, PK/LDH-coupled NADH absorbance 340 nm;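 active = ranked among the strongest by inhibition in the single 10 µM screen, a fixed top-ranked set picked for dose follow-up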
DPM-DC inhibit – S. pneumoniae DPM-DC inhibitors, primary screen, biochemical, PK/LDH-coupled NADH fluorescence. diphosphomevalonate decarboxylase (Streptococcus pneumoniae D39). purified DPM-DC. calls only at 10 µM. hit rate 0.49% among 65,000;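 active = the 320 compounds with the highest percent inhibition in the single-dose primary screen, excluding strongly autofluorescent ones, cut at about 32% in these data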;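 note: kinetic rate of NADH fluorescence loss reporting ADP formed by the decarboxylase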
NADH enzymes – inhibitors of PK/LDH coupling enzymes, profiling panel, artefact control, biochemical, MLSMR library; coupled PK/LDH NADH assays, four targets; IC50, µM (top dose mostly 10 µM), inactives show top-dose inhibition; hit rate 0.02% among 65,000; AID 774, 2007;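 active = single-dose screening hits from any of four coupled enzyme assays that gave an IC50 when retested across doses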;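 note: the DPM-DC format reads NADH fluorescence rather than 340 nm absorbance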
A340 absorber – compound light absorbance at 340 nm, profiling panel, artefact control, biochemical, MLSMR library, data from PS, PMK, MK assays; AID 708, 2007; compound absorbance at 340 nm, fold over control; fold change at 10 µM; 65,000 tested, under 10 active;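 active = at 10 µM dose, initial 340 nm absorbance at least 2 fold that of control wells; inactive = change under 2 fold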;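 note: initial absorbance extrapolated from kinetic A340 decline of NADH oxidation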
* marks the source's active call; other numbers are inactive results; i = inactive; x = no result given; + = active, no number.

SMILES	Spn PMK inh	Autofluor 339	Spn MK inh	DPM-DC inhibit	NADH enzymes	A340 absorber
O=c1c2ccccc2cnn1-c1nc2ccccc2s1	13	3*	0	x	3%	0.99
CCn1nnc(NC(=O)c2ccc(-c3ccc(Cl)cc3)o2)n1	11	2.1*	5	i	3%	1
CCOC(=O)CSc1nc2ccc(N3CCOCC3)cc2c(=O)n1Cc1ccc2c(c1)OCO2	8	2.3*	10	i	6%	1
N#Cc1c(N)nc2c(c1-c1ccncc1)CCCCC2	15	1.5	8	i	5%	1
COc1ccccc1NC(=O)NCCCN1CCN(c2cccc(Cl)c2)CC1	3	1.1	6	i	2%	1
CCN1CC=C2C(C#N)=C(N)C(C#N)(C#N)C(CCc3ccccc3)C2C1 (configuration not stated)	6	5.1*	8	x	7%	1.1
C=CCN(C(=O)CNC(=O)c1ccco1)C(C(=O)NC1CCCCC1)c1ccccc1F (configuration not stated)	23	1.1	5	i	3%	1
COCCCNC(=O)C1C2C=CC3(CN(Cc4ccc(C)cc4)C(=O)C13)O2 (configuration not stated)	25*	0.85	0	i	12%	1
O=c1c2ccccc2nnn1CSc1nnc(-c2cccs2)n1Cc1ccccc1	10	1	76*	i	31%	1
Cn1nc(-c2ccc(Cl)cc2)c2cc(C(=O)N3CCN(C(=O)c4ccco4)CC3)sc21	7	1.6	0	i	2%	1.1
Cc1cccc(Cc2c(C)nc3c(C(=O)NCc4ccco4)cnn3c2C)c1	13	3.9*	1	i	7%	1
CCCCc1cc(=O)oc2c(CN(C)C)c(O)ccc12	8	3.6*	10	x	9%	1.1
Cn1nnnc1Sc1ncnc2scc(-c3ccc(F)cc3)c12	29*	1.1	5	i	11%	0.96
Cc1ccc2c(c1)C(N1CCCC1=O)CC(c1ccco1)N2 (configuration not stated)	0	2.6*	5	i	1%	1
COCCOC(=O)c1cc(C(=O)c2cc(F)ccc2O)coc1=N	16	2.4*	10	i	8%	1
c1ccc2sc(N3CN(CCN4CCOCC4)CN(c4nc5ccccc5s4)C3)nc2c1	6	1.1	9	i	5%	1
Cc1cccc(OCC(O)Cn2c(-n3nc(C)cc3C)nc3c2c(=O)[nH]c(=O)n3C)c1 (configuration not stated)	11	2.9*	13	+	19%	0.98
CC1(C)Cc2c(C#N)c(N3CCOCC3)nc(Cc3ccccc3)c2CO1	6	2.3*	3	x	5%	1
COc1ccc2oc(=O)c(C(=O)NCC3CCCO3)cc2c1 (configuration not stated)	7	5.1*	9	x	8%	1
Cc1cc(N2CCOCC2)c2c(N)c(Br)cc(C)c2n1	9	0.68	3	+	16%	1.1
COc1ccc(N(Cc2cc3cc(OC)ccc3[nH]c2=O)C(=O)C2CCCO2)cc1 (configuration not stated)	0	2.9*	8	i	10%	1.1
O=C(c1ccc(N2CCNCC2)cc1)c1cccnc1	13	1	12	i	11%	1.2
CC(C)NC(=O)Cn1nnc(-c2ccc(Cl)cc2)n1	11	1.1	7	i	6%	1
COc1cccc(CNc2nc3nc(C)cc(C)n3n2)c1	11	2.6*	6	i	7%	1
C=C(C)Cn1c(-c2ccc(OC)cc2)nc2ccccc21	14	1.1	0	i	5%	0.98
SMILES	Spn PMK inh	Autofluor 339	Spn MK inh	DPM-DC inhibit	NADH enzymes	A340 absorber
O=C1CC(c2ccco2)CC2=C1C(c1ccccc1)n1nc(C(F)(F)F)nc1N2 (configuration not stated)	7	2.8*	9	i	12%	1.1
O=C(O)c1nc2ccccc2nc1C(=O)O	0	1.1	x	i	0%	1
COc1ccc2cc3cc(C(=O)NCc4ccccn4)oc3nc2c1	6	5.1*	0	x	3%	1.1
COc1ccc2nc(SCC(=O)N(C)C3CCCCC3)c(C#N)cc2c1	8	1.2	14	i	8%	1
NC(=O)CCc1c[nH]c2ccccc12	5	1.2	6	i	4%	1
CC1CCCCC1NC(=O)c1ccc2c(c1)[nH]c(=O)n2C1CCCC1 (configuration not stated)	9	1	0	i	3%	0.99
COc1ccc(CCNc2oc(Cc3ccccc3)nc2C#N)cc1OC	11	1.1	9	i	7%	1
COc1ccc(C2CC(c3ccc(Cl)c(Cl)c3)Nc3nc(N)nn32)cc1 (configuration not stated)	5	1.7	5	i	6%	1.1
CCCCc1cc(=O)oc2cc(OCC(=O)N(CC)CC)c(Cl)cc12	16	1.5	8	i	5%	1
CCOc1cccc(OCCOCCN2CCCC2)c1	5	1	45*	i	6%	1
CC1CN(C)C(C)CC1NCc1ccc2c(c1)OCO2 (configuration not stated)	0	1.1	3	i	1%	1
CCCc1cc(=O)oc2cc(OCC(=O)OC)cc(OCC(=O)OC)c12	2	2.1*	3	x	3%	1
CC(C)c1ccc(OC(=O)NCCO)cc1	13	1.1	0	i	4%	1.1
Cn1c(C(=O)NCCC2=CCCCC2)cc2c(=O)n3ccccc3nc21	9	3.5*	5	x	3%	1
O=C(NC1CCCCC1)c1cccc(S(=O)(=O)N2CCOCC2)c1	0	1.1	3	i	1%	1
Cc1cccc(N2CCN(C(=O)c3ccc(N4CCCC4=O)cc3)CC2)c1C	15	1.1	0	i	5%	1
N#Cc1ccc(-c2ccco2)nc1SCc1ccccc1	3	2.1*	9	i	4%	1.1
Cc1ccc(S(=O)(=O)c2c(N)n(NC(=O)c3ccco3)c3nc4ccccc4nc23)cc1	16	3.8*	19	x	18%	1
O=C(NCc1ccc(F)cc1)c1cnc2sccn2c1=O	2	2.1*	8	x	5%	1.1
CC(C)CCNC(=O)CN(CCN1CCOCC1)C(=O)Cn1nnc(-c2ccc(F)cc2)n1	12	1.1	4	i	5%	1
CCN(CC)c1ccc(/C=N/n2nnnc2N)c(O)c1	0	1.7	13	i	6%	1
